Measured values published in PubChem BioAssay (Tox21).
Unmarked numbers belong to inactive results. Activity calls are given as the source filed them. Calls follow the shape of the dose curve; as a rule, active = well fitted curve in the direction sought with a large enough effect in the repeat runs; inconclusive = weak or mixed curves; inactive = flat fitted curve, though single readings scatter.

Test: qHTS assay to test for compound auto fluorescence at 535 nm (green) in HEK293 cells (AID 720680)
Conditions: green autofluorescence 485/535 nm; series mostly up to 91.3 µM; fluorescence, % of fluorescein: at the top concentration
% is scaled to controls: 0 for no effect and ±100 for the full control effect.

Row | SMILES | outcome | fluorescence, % of fluorescein
1 | ClC(Cl)=C(c1ccc(Cl)cc1)c1ccc(Cl)cc1 | inactive | –
2 | [Hg+2].[I-].[I-] | – | -0.128%
3 | CCCCCCCCCCCCBr | – | -0.0094%
4 | CCN(CC)c1c([N+](=O)[O-])cc(C(F)(F)F)c(N)c1[N+](=O)[O-] | – | 0.0472%
5 | CCCCCCCCCCCCCN1CC(C)OC(C)C1 (configuration not stated) | – | 0.0332%
6 | Oc1ccc(C2(c3ccc(O)cc3)CCCCC2)cc1 | – | 0.0147%
7 | Oc1c(Br)c(Br)c(Br)c(Br)c1Br | – | -0.0963%
8 | O=c1[nH]c2ccccc2n1CCCN1CCC(n2c(=O)[nH]c3cc(Cl)ccc32)CC1 | – | 0.128% [at 46 µM]
9 | O=[N+]([O-])c1cc(C(F)(F)F)c(Cl)c([N+](=O)[O-])c1Cl | – | -0.287%
10 | Cc1cc(N=Nc2ccccc2C)ccc1N | inactive | –
11 | CC(C)CCCCCCCOP(=O)(Oc1ccccc1)Oc1ccccc1 | – | -0.0148%
12 | C=CC(=O)OCC(COC(=O)C=C)(COC(=O)C=C)COC(=O)C=C | – | -0.0561%
13 | N#CNC#N | – | 0.0704% [at 95.7 µM]
14 | CCCCCCCCCCCCCC[P+](CCCCCC)(CCCCCC)CCCCCC (tested in a mixture with another compound) | – | 0.087%
15 | CC1(C)[C@H](C(=O)O[C@H](C#N)c2cccc(Oc3ccccc3)c2)[C@@H]1/C=C(\Cl)C(F)(F)F | – | 0.019%
16 | BrC(Br)C(Br)(Br)Br | – | -0.153%
17 | Fc1cccc(Cl)c1CCl | – | -0.0565%
18 | Nc1ccc(Cc2ccc(N)c(Cl)c2)cc1Cl | – | -0.121%
19 | O=c1ssc(Cl)c1Cl | – | 0.0282%
20 | c1ccc(OCC2CO2)cc1 (configuration not stated) | – | -0.0206%
21 | CC(=O)C(Cl)(Cl)Cl | – | -0.338%
22 | c1ccc2cc3c(cc2c1)-c1cccc2cccc-3c12 | – | 0.0055%

Test: qHTS assay to test for compound auto fluorescence at 460 nm (blue) in HEK293 cell free culture (AID 720681); also: potency is read from the fitted curve at half-maximal effect
Conditions: cell-free medium, autofluorescence 405/460 nm (blue); series mostly up to 91.3 µM; fluorescence, % of fluorescent control: at the top concentration
Summary of the method: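 Test compounds were pinned into cell-free culture medium (DMEM with 10% FBS) and fluorescence was read directly at Ex/Em 405/460 nm. Signals were expressed as fluorescence equivalents of triamterene, with DMSO vehicle as control.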

Row | SMILES | Potency | fluorescence, % of fluorescent control
23 | Cc1c(Cl)c(=O)oc2cc(OP(=O)(OCCCl)OCCCl)ccc12 | 12.6 µM (active) | –
24 | O=S(=O)(c1ccc(Cl)cc1)c1ccc(Cl)cc1 | – | -0.39% [at 95.7 µM]
25 | N#C/C=C/C#N | – | 0.362% [at 95.7 µM]
26 | O=C(CCl)C(Cl)Cl | – | 0.186%
27 | C=CCC1=C(C)C(OC(=O)C2C(C=C(C)C)C2(C)C)CC1=O (configuration not stated) | – | 0.407% [at 95.7 µM]
28 | O=C/C(Cl)=C(/Cl)C(=O)O | inactive | –
29 | Clc1ccc(C(c2ccccc2Cl)C(Cl)(Cl)Cl)cc1 (configuration not stated) | inactive | –
30 | Oc1ccc(C2(c3ccc(O)cc3)c3ccccc3-c3ccccc32)cc1 | – | -0.165%
31 | CC(=O)O[C@H]1CC[C@@]2(C)C(=CC[C@@H]3[C@@H]2CC[C@]2(C)C(=O)CC[C@@H]32)C1 | inactive | –
32 | CC(C)C1CCC(Cc2ccc(Cl)cc2)C1(O)Cn1cncn1 (configuration not stated) | – | 0.132%
33 | O=C(O)COc1nc(Cl)c(Cl)cc1Cl | – | -0.331% [at 95.7 µM]
34 | CC(C)[C@H](C(=O)O[C@H](C#N)c1cccc(Oc2ccccc2)c1)c1ccc(Cl)cc1 | – | 0.0382%
35 | CCCOCC(=Nc1ccc(Cl)cc1C(F)(F)F)n1ccnc1 | – | 0.0416%
36 | CCCN(CC)CC1COC2(CCC(C(C)(C)C)CC2)O1 (configuration not stated) | – | 0.264%
37 | C[C@@H]1CC[C@@]2(OC1)O[C@H]1[C@@H](O)[C@H]3[C@@H]4CC[C@H]5C[C@@H](O[C@@H]6O[C@H](CO)[C@H](O[C@@H]7O[C@H](CO)[C@@H](O)[C@H](O[C@@H]8OC[C@@H](O)[C@H](O)[C@H]8O)[C@H]7O[C@@H]7O[C@H](CO)[C@@H](O)[C@H](O[C@@H]8O[C@H](CO)[C@@H](O)[C@H](O)[C@H]8O)[C@H]7O)[C@H](O)[C@H]6O)[C@H](O)C[C@]5(C)[C@H]4CC[C@]3(C)[C@H]1[C@@H]2C | – | 0.047% [at 95.7 µM]
38 | C[C@]12CC[C@H]3[C@@H](CCC4=CC(=O)CC[C@@]43C)[C@@H]1CC[C@@H]2O | – | 0.0174%
39 | ClC(Cl)=C(c1ccc(Cl)cc1)c1ccc(Cl)cc1 | inactive | –
40 | [Hg+2].[I-].[I-] | – | 0.17%
41 | CCCCCCCCCCCCBr | – | 0.0116%
42 | CCN(CC)c1c([N+](=O)[O-])cc(C(F)(F)F)c(N)c1[N+](=O)[O-] | – | 0.0371%
43 | CCCCCCCCCCCCCN1CC(C)OC(C)C1 (configuration not stated) | – | -0.0565%
44 | Oc1ccc(C2(c3ccc(O)cc3)CCCCC2)cc1 | – | -0.0015%
45 | Oc1c(Br)c(Br)c(Br)c(Br)c1Br | – | -0.196%
46 | O=c1[nH]c2ccccc2n1CCCN1CCC(n2c(=O)[nH]c3cc(Cl)ccc32)CC1 | – | 0.103% [at 46 µM]
47 | O=[N+]([O-])c1cc(C(F)(F)F)c(Cl)c([N+](=O)[O-])c1Cl | – | -0.716%
48 | Cc1cc(N=Nc2ccccc2C)ccc1N | inactive | –
49 | CC(C)CCCCCCCOP(=O)(Oc1ccccc1)Oc1ccccc1 | – | -0.0262%
50 | C=CC(=O)OCC(COC(=O)C=C)(COC(=O)C=C)COC(=O)C=C | – | -0.0591%
51 | N#CNC#N | – | -0.0468% [at 95.7 µM]
52 | CCCCCCCCCCCCCC[P+](CCCCCC)(CCCCCC)CCCCCC (tested in a mixture with another compound) | – | 0.141%
